esBAF inh = inhibitors of esBAF chromatin remodeling in mouse ES cells | Bmi1-luciferase knock-in reporter, 24 h; 100% = twice the neutral-well signal | reporter increase, % at 12.5 µM | actives 2% (n = 350,000); in the data active means activation above about 40%; inconclusive means no clear call, values can overlap the other calls;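 further: 0% = median of the plate's neutral control wells and 100% = double that signal; a rise in the Bmi1 reporter signal indicates esBAF inhibition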
Glyco luc inh = blocks N-linked glycosylation in D54 reporter cells. D54 ERlucT glycosylation luciferase reporter, 24 h; percent of 100 nM tunicamycin response. reporter increase, % at 12.5 µM. actives 0.23% (n = 360,000);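 active means mean luciferase reporter signal, scaled so untreated is 0 and the glycosylation-blocking control 100, at or above a set limit in every replicate; inconclusive means mean reaches the limit but not every replicate does; inactive means mean below the limit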;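 further: luciferase carries N-glycosylation sites so blocking glycosylation raises the light; 0% = median of neutral control wells and 100% = median of 100 nM tunicamycin wells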
MITF TRPM1 HTS = activators of MITF-driven TRPM1 promoter activity in SK-MEL-5 cells. actives 0.75% (n = 300,000). AID 588334. activation, % at 12.5 µM. SK-MEL-5 TRPM1-promoter luciferase, 24 h; % of positive control, neutral wells = 0;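 active means mean activation of at least 80% with every replicate also reaching 80%; inconclusive means mean reaches 80% but some replicate falls short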;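 further: 0% = neutral control wells and 100% = parthenolide positive control wells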
Wnt bcat act = activates Wnt/beta-catenin signaling in a reporter cell assay; activation, % at 9.35 µM; activator, plate reader; actives 1.2% (n = 300,000); AID 743398; in the data active means activation above about 30%, passing the limit was not always enough; inconclusive means no clear call, values can overlap the other calls;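 further: 0% = neutral control wells and 100% = positive control wells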
Vif imaging = blocks HIV Vif function | HEK293T cells, Vif self-association by quenched fluorescence, imaging, 24 h | inhibition, % at 7.49 µM | actives 0.35% (n = 340,000); in the data active means inhibition above about 50%, passing the limit was not always enough; inconclusive means no clear call, values can overlap the other calls; inactive means below about 31%
PvdQ acylase = P. aeruginosa PvdQ acylase inhibition | purified PvdQ acylase, fluorescence plate reader | inhibition, % at 10 µM | actives 0.063% (n = 340,000) | AID 488965; in the data active means inhibition above about 30%, passing the limit was not always enough; inconclusive means no clear call, values can overlap the other calls;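 further: 0% = vehicle neutral wells and 100% = reference inhibitor wells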
An asterisk follows results filed as active; ? = inconclusive; . = no result given. Shown are actives, neighbours in structure and some others; about 2.9% of the full set was active somewhere.

SMILES	esBAF inh	Glyco luc inh	MITF TRPM1 HTS	Wnt bcat act	Vif imaging	PvdQ acylase
COc1cccc2cc(C(=O)OCC(=O)N3CC(C)OC(C)C3)c(=O)oc12 (stereo not given)	64*	-3	63	-2	1	-7
O=C(Nc1ccc2nc(-c3ccc(Br)o3)[nH]c2c1)c1ccco1	65*	-2	38	.	.	7
COc1ccccc1C#Cc1ccc2c(c1)O[C@H](CN(C)C(C)=O)[C@H](C)CN([C@H](C)CO)S2(=O)=O	-10	.	.	.	.	.
S=C(NCC1CCCO1)Nc1ccc(Cl)cc1 (stereo not given)	.	0	6	4	11	12
Cc1noc(C)c1NC(=O)Nc1ccc2c(c1)C(=O)N([C@H](C)CO)C[C@@H](C)[C@@H](CN(C)CC1CCCCC1)OCCCC[C@H](C)O2	-6	.	.	.	.	.
CC(C)NC(=O)N[C@H]1CC[C@H](CCNC(=O)C2CCOCC2)O[C@H]1CO	-1	.	.	.	.	.
O=C(NC(=O)N1CCN(c2ccccc2F)CC1)c1ccccc1	7	0	-1	-1	88*	8
Cc1cc(NC(=O)Nc2ccc(C)c(C)c2)no1	.	-3	61	32*	8	-9
Cc1nn(-c2nc3ccccc3[nH]2)c(N)c1-c1ccccc1	.	-1	68	55*	-10	-10
Oc1ccc(/C=N/N2CCCCC2)c(O)c1O	-4	1	-7	-1	2	-9
CN(C)C(=O)C[C@@H]1CC[C@H](NC(=O)C2CC2)[C@@H](CO)O1	2	.	.	.	.	.
Cc1ccc(CONC(=O)c2ccc(C)cc2)cc1	44*	-1	95*	38*	-10	6
COc1ccc(NC(=O)c2c(Cl)n(C)c3ccccc23)cc1	59*	14	16	-1	2	-13
COc1ccc(C(=O)CCc2ccccc2)cc1	48*	-2	98*	14	-12	-16
CCOC(=O)c1ccc(NC(=O)c2ccccc2[N+](=O)[O-])cc1	73*	1	54	9	-5	-14
COC(=O)c1noc(-c2ccc(C)cc2)n1	3	2	-4	17	6	-3
O=C(Nc1ccc(Cl)cn1)c1cc2ccccc2o1	.	-11	16	.	-2	16
C=C(NC(=O)C(=C)NC(=O)c1csc(C2=NC3c4csc(n4)C4NC(=O)c5csc(n5)C(C(C)(O)C(C)O)NC(=O)C5CSC(=N5)/C(=C/C)NC(=O)C(C(C)O)NC(=O)c5csc(n5)C3(CC2)NC(=O)C(C)NC(=O)C(=C)NC(=O)C(=C)NC(=O)C(C(C)C)NC2C=Cc3c(C(C)O)cc(nc3C2O)C(=O)OC4C)n1)C(N)=O (stereo not given)	.	-6	-95	4	176*	5
CSc1ccc(C=NNc2ccc(S(=O)(=O)Nc3ccccc3C(=O)O)cc2[N+](=O)[O-])cc1	-1	0	-5	-2	-5	-4
O=C(C[C@H]1CC[C@@H](NC(=O)Nc2ccc(C(F)(F)F)cc2)[C@H](CO)O1)NCc1ccccn1	2	.	.	.	.	.
COC(=O)c1ccc(Oc2c(C)oc3cc(OCc4cnn(-c5ccccc5)c4)ccc3c2=O)cc1	-1	0	-38	.	10	-19
Fc1cccc(Cl)c1CN1CCN(c2nc3ccccc3s2)CC1	70*	-3	77	27	4	-4
CCOC(=O)CC(=O)CSc1ncnc2c1oc1ccccc12	10	1	11	.	57*	4
Cc1ccc(-c2noc(C3CCCN(C(=O)c4c(F)cccc4F)C3)n2)cc1 (stereo not given)	9	-1	-5	.	-8	-6
CCOC(=O)C1CCN(Cc2cc(Cl)c3ccccc3c2O)CC1	-84	44*	0	.	7	-4
SMILES	esBAF inh	Glyco luc inh	MITF TRPM1 HTS	Wnt bcat act	Vif imaging	PvdQ acylase
Cc1cccc(OCc2nc3ccccc3c(=O)n2N)c1	59*	-1	67	25	.	-12
CCN1C(=O)c2cccc3c(S(=O)(=O)Nc4ccccc4)ccc1c23	-5	51*	.	.	?	-2
COC(=O)c1sccc1-c1ccc(C(=O)Nc2cccnc2)o1	20	-7	97*	5	-1	-7
O=C(Nc1cc(-c2ccccc2)[nH]n1)c1ccccc1	.	-11	.	43*	-14	-7
COc1ccc(C2=NCN(c3ccc(C)cc3)C(=S)N2)cc1	.	0	60	.	.	-10
COc1ccc(OC)c2c1sc(=NC(=O)c1ccco1)n2C	8	13	-6	1	-1	-9
COc1ccc(SC[C@H](CC(C)C)N2CCN(C)CCC2=O)cc1	26	-4	64	14	0	-18
Cc1cccc(OCC(=O)Nc2sc3c(c2C#N)CCC3)c1	84*	-3	74	-2	0	-4
Cc1cc(/C(N)=N/OC(=O)c2cccc(Cl)c2)no1	.	1	.	38*	3	7

Assay outcomes (PubChem BioAssay)
